Source: PubChem (The Scripps Research Institute Molecular Screening Center)
In the library only some 4.1% were active in any assay of this set; here they are far more common.
ABHD5 PLIN5 PPI: inhibitors of human ABHD5-perilipin-5 interaction; Q00G26+Q8WTS1; Split G. princeps luciferase complementation, luminescence, 4 h; inhibition, % at 4 µM; 0.78% of 360,000 active; AID 602281;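 active = inhibition above the mean inhibition across every tested compound plus 3 SD, cut at about 22% in these data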
Target sequence (Q00G26 whole entry, looked up): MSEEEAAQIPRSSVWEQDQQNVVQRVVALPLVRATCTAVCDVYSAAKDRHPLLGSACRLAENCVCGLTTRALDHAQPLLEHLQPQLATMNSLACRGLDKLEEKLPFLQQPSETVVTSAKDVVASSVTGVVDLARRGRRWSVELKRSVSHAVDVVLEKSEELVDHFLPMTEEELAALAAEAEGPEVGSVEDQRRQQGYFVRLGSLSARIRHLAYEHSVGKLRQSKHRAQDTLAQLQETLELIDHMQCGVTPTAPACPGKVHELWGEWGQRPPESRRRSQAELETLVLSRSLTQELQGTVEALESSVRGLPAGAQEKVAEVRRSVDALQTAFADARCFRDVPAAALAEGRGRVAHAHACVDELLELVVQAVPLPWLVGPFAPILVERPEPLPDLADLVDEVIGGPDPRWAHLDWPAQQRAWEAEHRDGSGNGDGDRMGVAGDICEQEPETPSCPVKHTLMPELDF
Target sequence (Q8WTS1 whole entry, looked up): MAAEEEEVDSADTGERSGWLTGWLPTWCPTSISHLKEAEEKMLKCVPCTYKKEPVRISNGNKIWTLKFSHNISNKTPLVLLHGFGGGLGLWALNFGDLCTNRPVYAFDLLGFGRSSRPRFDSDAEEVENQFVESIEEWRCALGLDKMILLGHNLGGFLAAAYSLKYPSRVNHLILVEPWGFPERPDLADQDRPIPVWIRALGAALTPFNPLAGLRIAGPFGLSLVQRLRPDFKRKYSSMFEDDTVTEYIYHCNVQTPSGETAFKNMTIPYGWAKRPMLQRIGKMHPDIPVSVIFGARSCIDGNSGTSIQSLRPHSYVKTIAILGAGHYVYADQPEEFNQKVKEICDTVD
rCAG binder: molecules binding r(CAG) RNA repeats; AID 651821; 1.3% of 370,000 active; inhibition, % at 3 µM; r(CAG) RNA repeat, TO-PRO-1 dye displacement fluorescence;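 active = inhibition above the plate cutoff, the mean of all test compounds on that plate plus 3 SD, cut at about 35% in these data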;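 note: higher means more dye released from RNA so lower well fluorescence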
UHRF1 MBD2 ctr: blocks human UHRF1 binding to methylated DNA | Q96T88 | UHRF1 binding to methylated oligo, TR-FRET | inhibition, % at 4.4 µM | 0.75% of 370,000 active; in the data active = inhibition above about 21%;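 note: UHRF1 SRA domain binding a hemimethylated CpG hairpin DNA probe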
PRMT1 FP inh: blocks human protein arginine methyltransferase 1. Q99873. recombinant PRMT1, activity-based probe fluorescence polarization. inhibition, % at 2.79 µM. 1.3% of 370,000 active;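 active = inhibition above about 21% made by adding two undisclosed values, limit read from the data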
LEDGF integ inh: blocks HIV-1 LEDGF/p75-dependent DNA integration; TR-FRET IN-LEDGF/p75 DNA integration, Eu/Cy5; inhibition, % at 3.7 µM; 0.64% of 370,000 active; AID 743269;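 active = inhibition above the screen-wide mean plus 3 SD, cut at about 13% in these data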;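 note: signal is the Cy5 over europium emission ratio at 671 and 618 nm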
MBD2 inh: blocks human MBD2 binding to methylated DNA. Q9UBB5. TR-FRET, MBD2 binding to methylated oligonucleotide. inhibition, % at 4.4 µM. 0.31% of 370,000 active; in the data active = inhibition above about 13%
ABHD5-PLIN5 conf: confirmation of human ABHD5-PLIN5 interaction inhibitors; shares compounds with ABHD5 PLIN5 PPI; biochemical ABHD5-PLIN5 interaction, luminescence; inhibition, % at 4 µM; 67% of 2,200 active; in the data active = inhibition above about 23%
HNF4 counter: active in HNF4 split-luciferase counter-screen for ABHD5-PLIN5 inhibitors; shares compounds with ABHD5 PLIN5 PPI; HNF4 dimerization, luminescence, biochemical; inhibition, % at 4 µM; 77% of 2,200 active;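 active = mean inhibition across replicate wells exceeding the computed hit threshold, cut at about 13% in these data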;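 note: light from luciferase halves that rejoin when HNF4 fusion proteins dimerize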
Hits are given with their value.

CCOC(=O)c1ccc(NC(=O)CSc2nc3c(c(=O)n2CC)SC(C)C3)cc1 (configuration not stated) was read as ABHD5 PLIN5 PPI 81, rCAG binder inactive, UHRF1 MBD2 ctr inactive, PRMT1 FP inh inactive, LEDGF integ inh inactive, MBD2 inh inactive, ABHD5-PLIN5 conf inactive and HNF4 counter inactive.
Screening Cc1scc(C(=O)NCc2ccco2)c1-c1ccccc1 returned ABHD5 PLIN5 PPI 28, rCAG binder inactive, UHRF1 MBD2 ctr inactive, PRMT1 FP inh inactive, LEDGF integ inh inactive, MBD2 inh inactive, ABHD5-PLIN5 conf 23 and HNF4 counter 22.
Screening CCOC(=O)c1cc2c(=O)n3ccccc3nc2n(Cc2ccco2)c1=NC(=O)c1ccccc1OCC returned ABHD5 PLIN5 PPI 24.4, rCAG binder inactive, UHRF1 MBD2 ctr inactive, PRMT1 FP inh inactive, LEDGF integ inh inactive, MBD2 inh inactive, ABHD5-PLIN5 conf inactive and HNF4 counter 45.2.
For CCCN1CCN(C(=S)NCc2ccc(Cl)cc2)CC1 the results were ABHD5 PLIN5 PPI inactive, rCAG binder inactive, UHRF1 MBD2 ctr inactive, PRMT1 FP inh inactive, LEDGF integ inh inactive and MBD2 inh inactive.
For CC(=O)OCC1OC(n2cc(F)c(=O)[nH]c2=O)C(OC(C)=O)C1OC(C)=O (configuration not stated) the results were ABHD5 PLIN5 PPI inactive, rCAG binder inactive, UHRF1 MBD2 ctr inactive, PRMT1 FP inh inactive, LEDGF integ inh inactive and MBD2 inh inactive.
For O=C(CN1CCC2(CC1)OCCO2)c1ccc2cc[nH]c2c1 the results were ABHD5 PLIN5 PPI 102, rCAG binder inactive, UHRF1 MBD2 ctr inactive, PRMT1 FP inh inactive, LEDGF integ inh inactive, MBD2 inh inactive, ABHD5-PLIN5 conf inactive and HNF4 counter inactive.
For C=C(CCC(=O)c1ccccc1)C(=O)c1ccccc1 the results were ABHD5 PLIN5 PPI 32, rCAG binder inactive, UHRF1 MBD2 ctr inactive, PRMT1 FP inh inactive, LEDGF integ inh inactive, MBD2 inh inactive, ABHD5-PLIN5 conf 68 and HNF4 counter 67.
For CSc1nc2ccccc2cc1/C=C(\C#N)c1cccc(C)c1 the results were ABHD5 PLIN5 PPI 48.6, rCAG binder inactive, UHRF1 MBD2 ctr inactive, PRMT1 FP inh inactive, LEDGF integ inh inactive, MBD2 inh inactive, ABHD5-PLIN5 conf inactive and HNF4 counter inactive.
`CC(C)N(C(C)C)S(=O)(=O)c1ccc(N2CCc3ccccc3C2)nc1` gave ABHD5 PLIN5 PPI 39, rCAG binder inactive, UHRF1 MBD2 ctr inactive, PRMT1 FP inh inactive, LEDGF integ inh inactive, MBD2 inh inactive, ABHD5-PLIN5 conf 30 and HNF4 counter 26.
CC1(C(=O)NS(=O)(=O)c2ccccc2C(F)(F)F)CCN1C(=O)COc1ccc(Cl)cc1 (configuration not stated) was read as ABHD5 PLIN5 PPI inactive, rCAG binder inactive, UHRF1 MBD2 ctr inactive, PRMT1 FP inh inactive, LEDGF integ inh inactive and MBD2 inh inactive.
For Cc1ccc(/C=C/C(=O)c2nc3ccccc3[nH]2)cc1 the results were ABHD5 PLIN5 PPI 69, rCAG binder inactive, UHRF1 MBD2 ctr inactive, PRMT1 FP inh inactive, LEDGF integ inh inactive, MBD2 inh inactive, ABHD5-PLIN5 conf 90 and HNF4 counter 85.
CN(C)CCN(C(=O)c1ccc2c(c1)OCCO2)c1nc2ccc(Cl)cc2s1 was read as ABHD5 PLIN5 PPI inactive, rCAG binder inactive, UHRF1 MBD2 ctr inactive, PRMT1 FP inh inactive, LEDGF integ inh inactive and MBD2 inh inactive.
For O=C(NCCN1CCOCC1)c1ccc(/C=C2\Sc3ccccc3N(Cc3ccccc3F)C2=O)cc1 the results were ABHD5 PLIN5 PPI inactive, rCAG binder inactive, UHRF1 MBD2 ctr inactive, PRMT1 FP inh inactive, LEDGF integ inh inactive and MBD2 inh inactive.
Screening COC(=O)c1cc2c(c3c4ccccc4n(S(=O)(=O)c4ccccc4)c13)C(=O)N(Cc1ccc(N(C)C)cc1)C2 returned rCAG binder inactive, UHRF1 MBD2 ctr inactive, PRMT1 FP inh inactive, LEDGF integ inh inactive and MBD2 inh inactive.
For C#CCCN([C@H](C(=O)OC)C(C)C)S(=O)(=O)c1ccccc1Br the results were rCAG binder inactive, UHRF1 MBD2 ctr inactive, PRMT1 FP inh inactive, LEDGF integ inh inactive and MBD2 inh inactive.
Screening Cc1ccc(/C=C/C(=O)N2CC(=O)Nc3ccccc32)o1 returned ABHD5 PLIN5 PPI 25.4, rCAG binder inactive, UHRF1 MBD2 ctr inactive, PRMT1 FP inh inactive, LEDGF integ inh inactive, MBD2 inh inactive, ABHD5-PLIN5 conf inactive and HNF4 counter 29.8.
Screening O=C(NCCc1c[nH]c2ccccc12)OCc1cn(-c2ccc(F)cc2)nn1 returned rCAG binder inactive, UHRF1 MBD2 ctr inactive, PRMT1 FP inh inactive, LEDGF integ inh inactive and MBD2 inh inactive.
Screening CCC(NC(=O)NCc1ccccc1)(C(F)(F)F)C(F)(F)F returned ABHD5 PLIN5 PPI inactive, rCAG binder inactive, UHRF1 MBD2 ctr inactive, PRMT1 FP inh inactive, LEDGF integ inh inactive and MBD2 inh inactive.
Screening COC(=O)c1nc(-c2ccccc2)nc(-c2ccccc2)c1C(=O)OC returned ABHD5 PLIN5 PPI inactive, rCAG binder inactive, UHRF1 MBD2 ctr inactive, PRMT1 FP inh inactive, LEDGF integ inh inactive and MBD2 inh inactive.
`COc1cc(/C=C/C(=O)c2ccccc2O)cc(OC)c1OC` gave ABHD5 PLIN5 PPI 52.0, rCAG binder inactive, UHRF1 MBD2 ctr inactive, PRMT1 FP inh inactive, LEDGF integ inh inactive, MBD2 inh inactive, ABHD5-PLIN5 conf 89.6 and HNF4 counter 84.1.
`CCOC(=O)c1cc2c(=O)n3cccc(C)c3nc2n(Cc2ccco2)c1=NC(=O)c1cccnc1` gave ABHD5 PLIN5 PPI 24.4, rCAG binder inactive, UHRF1 MBD2 ctr inactive, PRMT1 FP inh inactive, LEDGF integ inh inactive, MBD2 inh inactive, ABHD5-PLIN5 conf 46.5 and HNF4 counter 57.8.
`O=C(/C=C/c1ccc2c(c1)OCCCO2)c1ccccc1O` gave ABHD5 PLIN5 PPI 26.8, rCAG binder inactive, UHRF1 MBD2 ctr inactive, PRMT1 FP inh inactive, LEDGF integ inh inactive, MBD2 inh inactive, ABHD5-PLIN5 conf 77.5 and HNF4 counter 52.8.
